TRHR agonist = TRH receptor (human) agonism; P34981; TRHR cells, calcium flux fluo-8, FDSS agonist mode; activation, % at 2 µM; actives 0.18% (n = 360,000); also: 0% is about no effect
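TRHR-expressing cells, plated overnight in medium with 10% serum, were loaded with fluo-8 calcium dye at room temperature. After a 10 s baseline, library compound was pin-added and calcium release was recorded kinetically (ex 480/em 530) as agonist response.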
TRHR PAM = allosteric enhancers of human TRH receptor; P34981; TRHR cells, fluo-8 calcium fluorescence, EC20 TRH enhancement; enhancement, % at 2 µM; actives 0.66% (n = 360,000); AID 493056; in the data active = enhancement above about 30%; also: 0% is about no effect
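Enhancer read-out: after compound pinning and an initial kinetic agonist-mode read, an EC20 of TRH (10 nM final) was injected and fluo-8 calcium signal (Ex 480/Em 530) followed at 1 s/cycle for 100 cycles in TRHR-expressing cells.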
D1 potentiator = human D1 dopamine receptor positive modulation | actives 0.036% (n = 360,000) | HEK293 TREx D1 cells, calcium flux, dopamine EC20 potentiation | potentiation, % at 10 µM | AID 504651; in the data active = potentiation above about 30%; also: 0% is about no effect
Target sequence (P21728 whole entry, looked up): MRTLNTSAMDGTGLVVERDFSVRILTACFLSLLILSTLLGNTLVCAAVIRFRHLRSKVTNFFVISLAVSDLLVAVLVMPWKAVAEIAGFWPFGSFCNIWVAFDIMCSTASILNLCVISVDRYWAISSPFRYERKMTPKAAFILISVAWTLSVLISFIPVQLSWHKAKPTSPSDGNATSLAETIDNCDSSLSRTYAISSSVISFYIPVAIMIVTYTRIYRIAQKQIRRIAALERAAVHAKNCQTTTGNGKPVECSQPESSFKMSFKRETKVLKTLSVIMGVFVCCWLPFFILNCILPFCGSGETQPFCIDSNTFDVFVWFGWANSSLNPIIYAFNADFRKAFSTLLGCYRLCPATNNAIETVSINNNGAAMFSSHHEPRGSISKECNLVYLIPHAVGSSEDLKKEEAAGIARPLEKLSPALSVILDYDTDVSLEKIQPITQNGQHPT
D1 ag = human D1 receptor agonism | HEK293 T-REx D1 cells, calcium flux, agonist mode | activation, % at 2 µM | actives 1% (n = 360,000) | AID 504660; also: 0% is about no effect
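Agonism was scored from calcium flux recorded over 180 s (1 read/s) after pintool compound addition, following a 10-cycle baseline. Cells were inducible force-coupled HEK293 TREx D1, plated overnight at 30 C and loaded with no-wash calcium dye.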
D1 antag = human D1 dopamine receptor antagonism. HEK293 TREx D1 cells, calcium flux, dopamine EC80; hits give low values. activity change, negative = inhibition, % at 10 µM. actives 3.2% (n = 360,000). AID 504652; in the data active = activity change below about -30%; also: % is scaled to controls: 0 for no effect and ±100 for the full control effect
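Tetracycline-induced HEK293 T-REx cells with force-coupled D1 receptor were loaded with a no-wash calcium dye. Compound was added after a 10 s baseline and read kinetically for 180 s; EC80 dopamine was then added and calcium flux followed another 180 s.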
Numbers without * were called inactive; . = not tested or not shown; ! = not confirmed by another sample. An excerpt weighted towards active compounds, which were near 4.7% of everything screened. Rule as the data show it, unless noted: active = activation above about 30%; inactive = the rest.

SMILES	TRHR agonist	TRHR PAM	D1 potentiator	D1 ag	D1 antag
O=C(CCS(=O)(=O)c1nc(-c2ccc3c(c2)OCO3)cc(C(F)(F)F)n1)Nc1ccccc1C(F)(F)F	0	-1	0	5	-11
CCCCOc1ccc(C(=O)CCN2CCOCC2)cc1	-1	0	-8	10	-34*
O=C(CCc1ccccc1)NNC(=O)Nc1ccc(F)c(Cl)c1	0	3	6	1	1
COC(=O)c1ccc(Cl)cc1NC(=O)N1CCCn2nc(C)cc21	-2	-4	0	6	-3
CC(=O)N1CCN(S(=O)(=O)c2cccc(C(=O)OCC(=O)N3CC(=O)Nc4ccccc43)c2)CC1	0	-4	-6	-2	17
COc1ccc2cc3cc(C(=O)Nc4ccccc4N4CCN(C)CC4)oc3nc2c1	0	-4	-10	3	-41*
Cc1cc(C)cc(NC(=O)CCCc2nc(-c3ccco3)no2)c1	0	-2	2	1	0
Cc1nc(-c2ccc([S+](=O)([O-])N3CCN([S+](=O)([O-])c4c(F)cccc4F)CC3)s2)cs1	0	4	-8	1	15
CSc1ccc(S(=O)(=O)NC(C)c2ccccc2)cc1 (stereo not drawn)	0	-3	4	-1	-14
COc1ccc(C(=O)Nc2nnc(C)s2)cc1	-1	3	4	-1	4
Cc1c(C(=O)Nc2cccc(F)c2)sc2nc(-c3cc4ccccc4oc3=O)[nH]c(=O)c12	0	4	4	-1	-36*
O=[N+]([O-])c1ccc(N/N=C\c2cccn2-c2ccccc2)nc1	10	-2	5	37*	0
Cc1cc(C(F)F)n2ncc(C(=O)NCc3ccccc3C(F)(F)F)c2n1	0	-14	9	6	15
Cc1ccc(OCc2cc(C(=O)N(C)CC3CCOCC3)no2)cc1C	0	2	-8	56*	2
CCCNc1nc(C)cc(-c2cc(C(=O)NCc3ccccc3)on2)n1	1	1	-1	6	-30*
Cc1ccc(CSc2ccc(S(=O)(=O)N3CCCC3)cn2)cc1	0	-10	-4	10	-21
COc1ccc(C(=O)C[n+]2ccc3c(c2)nc(-c2cc(OC)c(OC)cc2OC)n3C)cc1	0	-8	-4	1	-31*
O=S(=O)(c1cnc[nH]1)N1CCCCCC1	0	-4	-3	0	-45*
CCS(=O)(=O)N1CC(=O)N(c2ccc(Cl)cc2C)C(C)(C(=O)NC2CCCCCC2)C1 (stereo not drawn)	0	27	5	2	-2
COc1ccc(N/C(=N/c2nc(C)cc(C)n2)NC(=O)c2ccccc2)cc1	0	-5	-14	0	-59*
CSc1ccccc1OCc1cc(C(=O)NCc2cccc(C)n2)no1	0	0	-9	2	-5
Cn1cc(C(=O)Nc2ccc3c(c2)CCC3)cn1	0	-1	-4	1	-31*
O=C(c1nnsc1S(=O)c1ccc(Cl)cc1)N1CCOCC1 (stereo not drawn)	13	3	8	5	18
COc1ccc(C(=O)Nc2ccc(NC(=O)CSc3nnc(-c4ccncc4)n3C)cc2)cc1	1	3	0	3	8
CCOc1ccc2nc(N3CCCC(C(=O)NCc4ccccc4OC)C3)sc2c1 (stereo not drawn)	0	6	5	-1	-8
SMILES	TRHR agonist	TRHR PAM	D1 potentiator	D1 ag	D1 antag
Cc1nc2ccccn2c1-c1csc(Nc2cccc(O)c2)n1	0	-2	2	0	-4
CC(C)(C)c1ccc(-c2n[nH]c(=S)n2Cc2ccccc2)cc1	-1	0	-1	91*	1
Cc1ccc(CN2C3CCCC2CC(NC(=O)c2ccc(C)cc2)C3)cc1 (stereo not drawn)	-1	1	-7	1	-68*
O=C(COc1ccc(F)cc1)Nc1ccc(-n2cnnn2)cc1	0	-2	-12	4	-36*
COc1ccc(-n2c(=O)c3sc4ccccc4c3n(Cc3ccccc3C)c2=O)cc1OC	0	0	-4	0	-13
Cc1ccccc1Nc1c(-c2ccc(Br)o2)nc2ccc(Cl)cn12	6	-5	-3	2	22
Cc1ccccc1OCC(O)Cn1c(=N)n(CCN2CCOCC2)c2ccccc21 (stereo not drawn)	0	2	-6	5	-35*!
O=C(CCc1ccc(S(=O)(=O)NCc2ccccc2)cc1)N1CCN(Cc2ccc3c(c2)OCO3)CC1	0	0	-6	13	-27
Cc1ccc(SCC(=O)Nc2cc([N+](=O)[O-])ccc2O)cc1	3	-5	-10	30*	-26
COc1ccc(N2CCN(C(=O)Cn3cnc4nc5c(cc4c3=O)CCCC5)CC2)cc1	-1	5	-4	4	-31*
COc1cc(OC)cc(C(=O)NC(=S)NNC(=O)[C@H]2C[C@@H]2c2ccccc2)c1	7	-1	-3	88*	-9
Cc1ccc(C2NC(=O)c3ccccc3N2)s1 (stereo not drawn)	1	35*	6	0	-10
Cc1ccc(Cn2c(=N)n(CC(O)COc3ccccc3)c3ccccc32)cc1 (stereo not drawn)	1	6	-8	42*	-17
O=C(Cn1cc(C(=O)c2ccncc2)c(=O)c2cc(F)ccc21)Nc1ccc(Cl)cc1	0	3	5	0	-4
Cc1ccc2cc(NC(=O)Cc3ccccc3)ccc2n1	0	3	2	1	-7
O=[N+]([O-])c1cc(Br)c2nsnc2c1N1CCOCC1	14	-3	-7	1	-45*
CCCN(CCC)C(=O)Cn1c(=O)n(CCCCC(=O)NC2CCCC2)c(=O)c2ccccc21	0	-3	-2	4	-5
CCCCOc1ccc(C(=O)NCC(=O)N2CC(C)OC(C)C2)cc1 (stereo not drawn)	0	-1	1	3	-2
CCOC(=O)c1c(C)oc2c(Cl)cc(NS(=O)(=O)c3ccc(Cl)c(C)c3)cc12	-1	0	-3	13	-31*
CCC1(c2ccc(F)cc2)NC(=O)N(CC(=O)N(CCC#N)c2ccccc2)C1=O (stereo not drawn)	0	31*	-3	12	13
COc1ccc(OC)c(NC(=O)Cn2cc(C(=O)c3ccco3)c3ccccc32)c1	0	-3	2	0	11
CC(C)NCCCCOc1ccc(Br)cc1Cl	-1	8	-5	50*	-25
CCCCOc1ccc(C(=O)Nc2ccc(CN3CCOCC3)cc2)cc1	3	-6	-7	19	-36*
CC(C)CCn1c(=O)c2cccnc2n(CC(=O)Nc2ccc(F)cc2)c1=O	1	-2	-4	1	7
